Screening results from PubChem.
SARS PLP yeast – SARS-CoV PLP inhibition in yeast; S. cerevisiae expressing SARS-CoV PLpro, growth rescue; Potency, µM (titrated, usually from 32.9 µM), actives largely listed as activators; hit rate 0.19% among 330,000; AID 485353; calls by dose curve; note: nearly all actives have a fitted effect of over 55% in size
Sm TGR block – inhibitors of Schistosoma mansoni thioredoxin glutathione reductase; Potency, µM (doses to about 114 µM), actives largely listed as inhibitors; purified TGR, DTNB reduction, TNB absorbance 405 nm; Q962Y6; hit rate 3% among 360,000; note: nearly all actives have a fitted effect of over 60% in size
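First, TGR (20 nM dispensed) and NADPH were mixed with compound. Second, a 15 min room-temperature incubation followed. Third, further NADPH and then DTNB were added to start the reaction. Finally, TNB absorbance was monitored kinetically.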
Pf growth 96h – P. falciparum growth inhibition at 96 hours. hit rate 6.9% among 320,000. Potency, µM (doses to about 28.7 µM), most hits filed as inhibitors. P. falciparum luciferase reporter growth, 96 h
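96 h incubation, 37 C, 5% CO2, of luciferase-reporter P. falciparum-infected RBCs (2% hematocrit, 0.05% parasitemia final) with test compounds; endpoint luminescence.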
Pf growth 48h – P. falciparum growth inhibition at 48 hours (one generation); P. falciparum luciferase growth in erythrocytes, 48 h; Potency, µM (series often up to 28.7 µM), hits mostly inhibitors; hit rate 5.9% among 310,000; AID 504832
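Read-out is firefly luciferase luminescence from an integrated reporter in P. falciparum, so falling signal marks reduced parasite growth. Infected erythrocytes were at 2% hematocrit and 0.1% parasitemia (final) in Albumax-supplemented RPMI 1640.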
Each line names hits and unclear results; the compound was inactive in the other large screens. Most compounds without a hit are left out; they make up all but 12% or so of the library. Unless noted, calls come from the whole dose curve; as a rule, active = well fitted curve in the direction sought with a large enough effect; inconclusive = small, poorly fitted or top-dose-only effect, or another doubt; inactive = no such curve, though single readings can be large; an effect the other way counts as inactive or inconclusive.

COc1ccccc1C(=O)N1c2ccccc2C(C)(c2ccc(Cl)cc2)CC1(C)C (stereo unspecified)	none (no result: SARS PLP yeast, Pf growth 96h, Pf growth 48h)
COc1cccc(N2CCN(C(=O)CN3CCSc4ccccc43)CC2)c1	none (no result: SARS PLP yeast, Pf growth 96h, Pf growth 48h)
Cc1cccn2c(=O)c(/C=C(\C#N)S(=O)(=O)c3ccccc3)c(N3CCCCC3)nc12	Pf growth 96h inconclusive, Pf growth 48h inconclusive
C=C[C@@H]1c2c(F)cccc2N(S(=O)(=O)c2ccc(C)cc2)[C@H](c2ccc(C(=O)OC)cc2)C1(C#N)C#N	Sm TGR block inconclusive, Pf growth 96h 12µM, Pf growth 48h 4.1µM
COc1ccc(NS(=O)(=O)c2cccc(C(=O)NCC(c3ccco3)N3CCCC3)c2)cc1 (stereo unspecified)	Sm TGR block inconclusive, Pf growth 96h 15µM, Pf growth 48h inconclusive
CCSc1nc2sc3c(c2c(=O)n1-c1ccccc1)CCN(C(C)C)C3	Sm TGR block inconclusive, Pf growth 96h 0.828µM, Pf growth 48h 1.47µM
COc1cc(NC(=O)COc2ccc(C)c(C)c2)ccc1NC(=O)c1ccco1	Pf growth 48h 7.4µM
CCCCCC(=O)N/N=C/c1ccco1	Pf growth 96h 13.1µM
Cc1cc(NC(=O)CCC(=O)N(Cc2ccco2)C2(C(=O)NC3CCCCC3)CCCCC2)no1	Pf growth 96h 1.3µM
Cc1noc(C)c1CSCC(=O)NCCN1C(=O)S/C(=C\c2ccccc2F)C1=O	Pf growth 96h inconclusive, Pf growth 48h inconclusive
COc1cccc(-n2cc(CNC(=O)C3CCC(=O)N(C4CC4)C3)cn2)c1 (stereo unspecified)	none
Oc1cc(NCc2ccccc2)cc2cccnc12	Pf growth 96h 2.6µM, Pf growth 48h 1.9µM
O=C1CC(SC(=Nc2ccccc2)Nc2ccccc2)C(=O)N1c1ccc(Cl)cc1 (stereo unspecified)	Pf growth 96h inconclusive, Pf growth 48h inconclusive
Cc1cc(=O)[nH]c(N/N=C/c2c(C)nn(-c3ccccc3)c2Cl)n1	Pf growth 96h 8.3µM, Pf growth 48h 4.7µM
Cc1cc([N+](=O)[O-])ccc1NC(=O)CSc1nnc(C)n1C	Pf growth 96h inconclusive
O=C(NC1CCS(=O)(=O)C1)c1cccc(S(=O)(=O)N2CCCCC2)c1 (stereo unspecified)	none (no result: Pf growth 96h)
Cc1cc(C)n2nc(CNS(=O)(=O)c3ccc(CC(C)C)cc3)nc2n1	none
O=C(COc1ccc(F)cc1)NCc1ccc2c(c1)CCN2C(=O)c1ccccc1	none (no result: SARS PLP yeast, Pf growth 96h, Pf growth 48h)
O=C(C1=C[C@@H](c2csc3ccccc23)C[C@@H](OCc2ccc(CO)cc2)O1)N1CCN(Cc2ccc3c(c2)OCO3)CC1	Pf growth 96h 5.22µM, Pf growth 48h inconclusive
CCN(CC)c1nc(Oc2ccc(C(=O)NN)cc2)nc(Oc2ccc(C(=O)NN)cc2)n1	Pf growth 96h 9.28µM, Pf growth 48h 9.28µM
CC(C)CN(CCOc1cccc(N2C(=O)C3=C(CCCC3)C2=O)c1)CC(C)C	Pf growth 96h inconclusive, Pf growth 48h inconclusive
O=C1CCC/C(=N/Nc2ccc(Cl)cc2)C1	Sm TGR block 12.6µM, Pf growth 96h 11.7µM, Pf growth 48h inconclusive
Clc1cccc(Nc2nc(-c3ccncc3)nc3ccccc23)c1	Pf growth 96h 0.928µM
O=c1ccc(-c2ccc(S(=O)(=O)Nc3cccc(Br)c3)o2)n[nH]1	Sm TGR block 50.1µM
Cc1ccccc1CNC(=O)c1nn(-c2ccccc2F)nc1CO	none (no result: SARS PLP yeast, Pf growth 96h, Pf growth 48h)
Cc1ccc(NC(=O)c2ccc(NCc3ccc(F)cc3)nc2)cc1	Pf growth 96h inconclusive
O=S(=O)(Nc1ccc(Br)cc1)N1CCOCC1	Pf growth 96h 9.3µM
O=c1cc(/C=C/c2c(F)cccc2Cl)[nH]c2ccccc12	Pf growth 48h 0.93µM
CCC(COC)Oc1cc(NCc2ccccc2)c2ncn(C(C)C)c2c1 (stereo unspecified)	Sm TGR block 28µM, Pf growth 96h inconclusive, Pf growth 48h 4.1µM
Cc1ccc(-c2nonc2NC(=O)c2ccc(F)cc2)cc1C	none (no result: SARS PLP yeast, Pf growth 96h, Pf growth 48h)
CCCCn1c2c(c(=N)c3c1CCC3)CCC2	SARS PLP yeast inconclusive, Pf growth 96h 0.033µM, Pf growth 48h 0.15µM
Cc1ccc(CN2C(=O)C(C)Oc3ccccc32)cc1 (stereo unspecified)	none
CC(=O)Nc1ccc(CNc2ncnc3ccc(-c4c(C)noc4C)cc23)cc1	Pf growth 96h inconclusive, Pf growth 48h inconclusive
